# From PubChem BioAssay (Tox21)
# Records with an inconclusive call do not appear. Where a call stands in place of a potency, no number is given. Where a structure was tested more than once in an assay, its records may differ in their call. Activity calls are given as the source filed them. Unless noted, the call rests on the fitted dose curve.
# How the values were obtained:
# [1] = Nuclear factor erythroid 2-related factor 2/antioxidant responsive element (Nrf2/ARE) small molecule agonists: qHTS cell viability counter screen in human keratinocytes (AID 1919968; active means well fitted curve in the direction sought with a large enough effect in the repeat runs; an effect the other way counts as inactive or inconclusive; further: nearly all actives have a fitted effect of over 55% in size; further: potency means the concentration at half of the fitted maximal effect)
# In short: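 Cells of the KeratinoSens line were plated at 1,500 per well and left for 5 h before compound transfer from DMSO stocks. After a 23 h incubation (37 C, 5% CO2), CellTiter-Fluor was added. Signal was taken as fluorescence intensity 1 h later.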
# [2] = Nuclear factor erythroid 2-related factor 2/antioxidant responsive element (Nrf2/ARE) small molecule agonists: luciferase reporter gene qHTS assay in human keratinocytes (AID 1919969); further: nearly all actives have a fitted effect of over 35% in size; further: potency means the concentration at half of the fitted maximal effect
# [3] = target: Gonadotropin-releasing hormone receptor (Homo sapiens) (UniProt P30968); experiment: Human gonadotropin-releasing hormone receptor (GnRHR) small molecule agonists, calcium flux assay in GnRHR-HEK293 cells (AID 1920063); further: nearly all actives have a fitted effect of over 35% in size
# Chain of Gonadotropin-releasing hormone receptor (Homo sapiens) (P30968 whole entry, looked up): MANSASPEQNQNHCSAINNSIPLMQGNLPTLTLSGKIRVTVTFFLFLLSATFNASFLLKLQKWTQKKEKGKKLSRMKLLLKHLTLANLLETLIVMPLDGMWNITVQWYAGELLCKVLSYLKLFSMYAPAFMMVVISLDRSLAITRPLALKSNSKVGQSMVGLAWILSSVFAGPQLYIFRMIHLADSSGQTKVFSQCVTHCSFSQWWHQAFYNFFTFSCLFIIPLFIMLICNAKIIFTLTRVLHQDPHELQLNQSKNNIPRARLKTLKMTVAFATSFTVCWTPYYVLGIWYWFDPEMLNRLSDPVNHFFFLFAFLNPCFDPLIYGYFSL
# In short: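 Compounds dissolved in DMSO are pin-transferred onto dye-loaded GnRHR-HEK293 cells, which were seeded 18 h before at 37 C/5% CO2. Calcium signal is read as fluorescence intensity at 1 s intervals for 3 min.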
# [4] = target: KiSS-1 receptor (Homo sapiens) (UniProt Q969F8); experiment: Human kisspeptin (KISS1R) small molecule agonists, calcium flux assay in KISS1R-HEK293 cells (AID 1920064; active means well fitted curve in the direction sought with a large enough effect in the repeat runs; an effect the other way counts as inactive or inconclusive)
# Chain of KiSS-1 receptor (Homo sapiens) (Q969F8 whole entry, looked up): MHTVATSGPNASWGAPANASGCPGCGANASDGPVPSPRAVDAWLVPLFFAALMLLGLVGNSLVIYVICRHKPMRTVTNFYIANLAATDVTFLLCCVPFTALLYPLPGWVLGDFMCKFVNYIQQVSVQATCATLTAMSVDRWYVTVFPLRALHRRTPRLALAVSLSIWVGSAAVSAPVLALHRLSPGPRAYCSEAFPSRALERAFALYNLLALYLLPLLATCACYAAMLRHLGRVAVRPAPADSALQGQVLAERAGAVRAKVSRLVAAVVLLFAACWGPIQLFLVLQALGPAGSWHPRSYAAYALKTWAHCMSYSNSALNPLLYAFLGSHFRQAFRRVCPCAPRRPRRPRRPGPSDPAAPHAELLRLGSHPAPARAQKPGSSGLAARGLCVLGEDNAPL
# In short: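 Cell line: HEK293, stable human KISS1R. Dye loading 1 h at 37 C after 18 h culture. Read: kinetic fluorescence, 480/540 nm, 3 min at 1 s intervals.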
# [5] = G protein-coupled receptor (GPCR) small molecule agonists, calcium flux assay: HEK293 wild type cell line counter screen (AID 1920065)
# In short: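 Tox21 10K compounds, 15 concentrations each in triplicate, pin-transferred in DMSO onto dye-loaded cells; kinetic read at 480/540 nm for 3 min, 1 s intervals.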
# [6] = p53 small molecule agonists, cell-based qHTS assay with human liver microsomes (AID 1963577)
# In short: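 Compounds act here after metabolic activation: human liver microsomes and NADPH, both at 0.5 mg/mL final, were co-added to p53RE-bla cells. Incubation ran 16 h at 37 C, followed by LiveBLAzer detection.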
# [7] = p53 small molecule agonists, cell-based qHTS assay with rat liver microsomes (AID 1963578)
# In short: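 Read-out is beta-lactamase reporter fluorescence (LiveBLAzer, 2 h, room temperature, dark) in p53RE-bla cells treated 16 h at 37 C with compound, rat liver microsomes and NADPH, both 0.5 mg/mL final.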
# [8] = p53 small molecule agonists, cell-based qHTS assay with human liver microsomes: qHTS cell viability counter screen (AID 1963579); further: nearly all actives have a fitted effect of over 45% in size
# In short: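 Cells carrying the p53 response-element beta-lactamase reporter are treated for 16 h at 37 C with test compounds in the presence of human liver microsomes and NADPH (both 0.5 mg/mL final); ATP-based CellTiter-Glo luminescence then reports viability.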
# [9] = p53 small molecule agonists, cell-based qHTS assay with rat liver microsomes: qHTS cell viability counter screen (AID 1963580); further: nearly all actives have a fitted effect of over 45% in size
# In short: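 Cytotoxicity counter screen: intracellular ATP read by CellTiter-Glo luminescence in the p53 reporter wells. HCT-116 p53RE-bla cells were treated for 16 h at 37 C alongside rat liver microsomes and NADPH, each 0.5 mg/mL final.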
# [10] = p53 small molecule agonists, cell-based qHTS assay: qHTS cell viability counter screen (AID 1963581); further: nearly all actives have a fitted effect of over 45% in size
# In short: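 ATP content measured by luminescence in HCT-116 p53RE-bla cells treated 16 h at 37 C, same wells as the reporter screen.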
# [11] = p53 small molecule agonists, cell-based qHTS assay (AID 1963582; active means well fitted activation curve with a large enough effect in the signal ratio in the repeat runs, not every such curve was filed as active; the % refers to the signal ratio)
# In short: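 16 h compound exposure (37 C) of p53 response element–bla cells, preceded by 5 h recovery at 37 C/5% CO2; read-out via LiveBLAzer B/G FRET substrate, 2 h RT, fluorescence intensity.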
# [12] = target: 5-hydroxytryptamine receptor 2A (Homo sapiens) (UniProt P28223); experiment: 5-hydroxytryptamine receptor 2A (HTR2A) small molecule antagonists, cell-based qHTS assay (AID 1963586); further: nearly all actives have a fitted effect of over 45% in size
# Chain of 5-hydroxytryptamine receptor 2A (Homo sapiens) (P28223 whole entry, looked up): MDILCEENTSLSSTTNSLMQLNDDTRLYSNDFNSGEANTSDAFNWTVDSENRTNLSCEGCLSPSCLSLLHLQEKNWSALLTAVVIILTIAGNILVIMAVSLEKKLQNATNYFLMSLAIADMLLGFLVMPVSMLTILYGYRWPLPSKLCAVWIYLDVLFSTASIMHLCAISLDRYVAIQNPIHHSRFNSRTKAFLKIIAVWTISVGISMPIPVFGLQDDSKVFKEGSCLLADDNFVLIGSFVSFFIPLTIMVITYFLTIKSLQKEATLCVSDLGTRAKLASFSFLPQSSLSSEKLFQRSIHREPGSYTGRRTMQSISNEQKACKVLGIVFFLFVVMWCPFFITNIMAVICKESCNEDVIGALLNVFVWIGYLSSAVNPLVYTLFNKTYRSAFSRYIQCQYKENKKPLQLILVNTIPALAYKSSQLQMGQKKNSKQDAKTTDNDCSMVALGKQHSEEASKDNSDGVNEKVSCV
# In short: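 CHO cells stably expressing human HTR2A were plated for 18 h at 37 C, then loaded with calcium dye for 1 h. Compounds were preincubated 5 min at room temperature before DOI (4 nM solution) was added. Kinetic fluorescence was read for 3 min.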
# [13] = target: 5-hydroxytryptamine receptor 2A (Homo sapiens) (UniProt P28223); experiment: 5-hydroxytryptamine receptor 2A (HTR2A) small molecule agonists, cell-based qHTS assay (AID 1963587); further: nearly all actives have a fitted effect of over 30% in size
# In short: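 Kinetic calcium-flux fluorescence (2 min, 1 sec intervals) after compound addition in agonist mode. HTR2A-CHO cells were cultured 18 h, then dye-loaded 1 h at 37 C.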
# [14] = target: Muscarinic acetylcholine receptor M1 (Homo sapiens) (UniProt P11229); experiment: Cholinergic receptor muscarinic 1 (CHRM1) small molecule antagonists, cell-based qHTS assay (AID 1963588); further: nearly all actives have a fitted effect of over 40% in size
# Chain of Muscarinic acetylcholine receptor M1 (Homo sapiens) (P11229 whole entry, looked up): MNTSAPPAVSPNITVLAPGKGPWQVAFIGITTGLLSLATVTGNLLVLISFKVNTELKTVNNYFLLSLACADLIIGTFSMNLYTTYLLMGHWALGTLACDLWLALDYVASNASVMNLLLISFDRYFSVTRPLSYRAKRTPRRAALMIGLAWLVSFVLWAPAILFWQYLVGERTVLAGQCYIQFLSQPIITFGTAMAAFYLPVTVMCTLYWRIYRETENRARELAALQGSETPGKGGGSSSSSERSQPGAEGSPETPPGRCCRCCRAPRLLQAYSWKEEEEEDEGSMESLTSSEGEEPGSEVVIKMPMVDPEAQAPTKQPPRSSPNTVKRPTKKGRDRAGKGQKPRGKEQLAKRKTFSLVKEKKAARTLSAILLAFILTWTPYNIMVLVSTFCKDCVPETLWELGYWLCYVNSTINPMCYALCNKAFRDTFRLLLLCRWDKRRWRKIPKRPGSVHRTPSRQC
# In short: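 Compounds were tested at 15 concentrations in three independent runs. Dye-loaded CHRM1-CHO cells were exposed 5 min at room temperature before stimulation by acetylcholine added at 50nM. Intracellular calcium was read kinetically on FDSS for 3 min.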
# [15] = target: Muscarinic acetylcholine receptor M1 (Homo sapiens) (UniProt P11229); experiment: Cholinergic receptor muscarinic 1 (CHRM1) small molecule agonists, cell-based qHTS assay (AID 1963589); further: nearly all actives have a fitted effect of over 35% in size
# In short: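 Homogeneous fluorescence calcium flux, agonist mode. Human M1-expressing CHO cells; compound dosed at 15 concentrations, three independent runs; signal sampled every 1 sec.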
# [16] = cAMP Responsive Elements (CRE) small molecule agonists, cell-based qHTS assay (AID 1963590)
# In short: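 HEK 293T cells stably bearing CRE-bla were plated at 2,000 cells per well and rested 18 h. Compounds, positive controls or DMSO were added for 3 h at 37 C. LiveBLAzer B/G substrate was then loaded for 2 h at room temperature.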
# [17] = cAMP Responsive Elements (CRE) small molecule antagonists, cell-based qHTS assay (AID 1963591; active means well fitted inhibition curve with a large enough effect in the signal ratio in the repeat runs, not every such curve was filed as active; the % refers to the signal ratio)
# In short: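 First, CRE-bla HEK293T cells settled 18 h at 37 C. Next, compound and 0.25 uM final NKH477 were applied for 3 h. Last, LiveBLAzer B/G substrate was loaded for 2 h at room temperature.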
# [18] = target: Beta-2 adrenergic receptor (Homo sapiens) (UniProt P07550); experiment: Adrenergic beta2 receptor (ADRB2) small molecule antagonists, cell-based qHTS assay (AID 1963592); further: series mostly up to about 92 µM; nearly all actives have a fitted effect of over 50% in size
# Chain of Beta-2 adrenergic receptor (Homo sapiens) (P07550 whole entry, looked up): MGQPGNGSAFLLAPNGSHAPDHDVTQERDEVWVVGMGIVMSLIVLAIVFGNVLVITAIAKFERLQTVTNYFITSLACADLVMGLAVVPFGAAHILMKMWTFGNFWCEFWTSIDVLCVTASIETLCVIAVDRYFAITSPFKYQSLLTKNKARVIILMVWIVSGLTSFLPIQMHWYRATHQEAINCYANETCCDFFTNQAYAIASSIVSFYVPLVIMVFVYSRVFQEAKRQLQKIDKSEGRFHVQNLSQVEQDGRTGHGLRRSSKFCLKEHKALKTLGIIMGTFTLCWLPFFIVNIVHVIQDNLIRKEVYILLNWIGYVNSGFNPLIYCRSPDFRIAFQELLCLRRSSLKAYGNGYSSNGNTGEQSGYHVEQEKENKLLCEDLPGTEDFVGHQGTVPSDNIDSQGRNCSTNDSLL
# In short: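 Assay format: CHO-ADRB2 cells, 18-20hr seeding at 37C/5% CO2, then compound plus 1nM isoproterenol agonist mix for 0.5hr RT. Homogeneous time-resolved fluorescence cAMP detection after 1hr, expressed as 665/615 nm ratio.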
# [19] = target: D(2) dopamine receptor (Homo sapiens) (UniProt P14416); experiment: Dopamine D2 receptor (DRD2) small molecule antagonists, cell-based qHTS assay (AID 1963595; active means well fitted inhibition curve with a large enough effect in the signal ratio in the repeat runs, with a control signal flat; the % refers to the signal ratio)
# Chain of D(2) dopamine receptor (Homo sapiens) (P14416 whole entry, looked up): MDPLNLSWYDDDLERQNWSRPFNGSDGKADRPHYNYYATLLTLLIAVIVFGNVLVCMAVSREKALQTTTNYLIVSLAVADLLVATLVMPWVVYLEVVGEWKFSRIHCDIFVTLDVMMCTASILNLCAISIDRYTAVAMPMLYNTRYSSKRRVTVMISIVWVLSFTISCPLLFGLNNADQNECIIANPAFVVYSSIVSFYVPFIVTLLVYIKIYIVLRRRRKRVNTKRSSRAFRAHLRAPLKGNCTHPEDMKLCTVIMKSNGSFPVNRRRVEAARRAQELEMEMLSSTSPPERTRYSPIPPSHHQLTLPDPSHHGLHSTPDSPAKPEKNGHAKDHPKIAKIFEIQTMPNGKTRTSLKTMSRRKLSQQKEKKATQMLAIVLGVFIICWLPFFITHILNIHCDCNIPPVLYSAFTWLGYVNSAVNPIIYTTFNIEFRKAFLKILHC
# In short: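 HEK293 cells stably expressing DRD2 were preincubated with 0.1 mM Ro20-1724, then with compound for 10 min at room temperature. Cells were stimulated with 200 nM NKH477 plus 12 nM quinpirole for 30 min, and cAMP was read by HTRF.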
# [20] = target: D(2) dopamine receptor (Homo sapiens) (UniProt P14416); experiment: Dopamine D2 receptor (DRD2) small molecule agonists, cell-based qHTS assay (AID 1963594); further: nearly all actives have a fitted effect of over 35% in size
# In short: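 cAMP accumulation in DRD2-HEK293 cells measured by HTRF after 1 h detection; compounds added 10 min before NKH477 (200nM […]) forskolin-analogue stimulation, 30 min at room temperature, with Ro20-1724 present at 0.1 mM final.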
SMILES,Potency [1],Potency [2],Potency [3],Potency [4],Potency [5],Potency [6],Potency [7],Potency [8],Potency [9],Potency [10],Potency [11],Potency [12],Potency [13],Potency [14],Potency [15],Potency [16],Potency [17],Potency [18],Potency [19],Potency [20]
O=C=NC1CCCCC1,inactive,inactive,inactive,inactive,inactive,inactive,inactive,inactive,inactive,inactive,inactive,inactive,inactive,inactive,inactive,inactive,inactive,inactive,inactive,–
ClCCBr,inactive,inactive,inactive,inactive,inactive,inactive,inactive,inactive,inactive,inactive,inactive,inactive,inactive,inactive,inactive,inactive,inactive,inactive,inactive,inactive
CSc1nnc(C(C)(C)C)c(=O)n1N,inactive,inactive,inactive,inactive,inactive,inactive,inactive,inactive,inactive,inactive,inactive,inactive,inactive,inactive,inactive,inactive,inactive,–,inactive,inactive
CC(Cl)Cl,inactive,5.84 µM (active),inactive,inactive,inactive,inactive,inactive,inactive,inactive,inactive,inactive,inactive,inactive,inactive,inactive,inactive,inactive,inactive,inactive,–
O=C(O)COc1ccccc1,inactive,inactive,inactive,inactive,inactive,inactive,inactive,inactive,inactive,inactive,inactive,inactive,inactive,inactive,inactive,inactive,–,inactive,inactive,inactive
CCC(C)n1c(=O)[nH]c(C)c(Br)c1=O (stereo unspecified),inactive,inactive,inactive,inactive,inactive,inactive,inactive,inactive,inactive,inactive,inactive,inactive,inactive,inactive,inactive,inactive,–,inactive,inactive,–
Nc1ccc([N+](=O)[O-])cc1N,13.7 µM (active),34.4 µM (active),inactive,inactive,inactive,inactive,inactive,inactive,inactive,inactive,inactive,inactive,inactive,inactive,inactive,inactive,–,–,inactive,inactive
CN(C)CCO,inactive,69.1 µM (active) and inactive,inactive,inactive,inactive,inactive,inactive,inactive,inactive,inactive,inactive,inactive,inactive,inactive,–,inactive,inactive,inactive,inactive,inactive
NC(=O)OCCCc1ccccc1,inactive,inactive,inactive,inactive,inactive,inactive,inactive,inactive,inactive,inactive,inactive,inactive,inactive,inactive,inactive,–,inactive,inactive,inactive,–
NCc1cccnc1,inactive,inactive,inactive,inactive,inactive,inactive,inactive,inactive,inactive,inactive,inactive,inactive,inactive,inactive,inactive,inactive,–,–,inactive,inactive
CCN(CC)C1CCCCC1,inactive,inactive,inactive,inactive,inactive,inactive,inactive,inactive,inactive,inactive,inactive,inactive,inactive,inactive,–,inactive,inactive,inactive,inactive,inactive
c1ccc(CN2CCNCC2)cc1,inactive,inactive,inactive,inactive,inactive,inactive,inactive,inactive,inactive,inactive,inactive,inactive,inactive,inactive,inactive,inactive,–,inactive,inactive,–
CC(C)OC(=O)Nc1cccc(Cl)c1,inactive,inactive,inactive,inactive,inactive,inactive,inactive,inactive,inactive,inactive,inactive,inactive,inactive,inactive,inactive,inactive,–,inactive,inactive,inactive
OC(O)C(Cl)(Cl)Cl,inactive,inactive,inactive,inactive,inactive,inactive,inactive,inactive,inactive,inactive,inactive,inactive,inactive,inactive,inactive,inactive,–,inactive,inactive,inactive
O=S(=O)(O)C(F)(F)C(F)(F)C(F)(F)C(F)(F)C(F)(F)C(F)(F)F,inactive,inactive,inactive,inactive,inactive,inactive,inactive,inactive,inactive,inactive,inactive,inactive,inactive,inactive,inactive,–,inactive,inactive,inactive,inactive
